Laboratory results published in PubChem BioAssay AID1159580 (chemical genetic matrix, 2015).
Where “and” joins values, the source holds several entries; their conditions need not be identical. Equal values may be shown once. The campaign covered roughly 5,500 compounds. About 2,000 (36%) were called active. Roughly 18% stayed inconclusive and do not appear here. No stated cut-off is given here; in the data, active means normalized growth mostly below about 0.91 (no sharp cut-off); inconclusive means no clear call, values can overlap the other calls; inactive means mostly above about 0.92. The list shows a part of the results.

Test: chemical genetic growth profiling, strain panel (AID 1159580);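 further: tested at 20 µM; growth read once vehicle control cultures reached saturation at 30 °C; 1 = growth at the plate median or of vehicle wells; lower values mean less growth of the strain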
Conditions: S. cerevisiae deletion strains, growth OD

Measured: normalized growth

C=C[C@@]1(C)CC(=O)[C@@]2(O)[C@](C)(O1)[C@@H](OC(C)=O)[C@@H](O)C1C(C)(C)CC[C@H](O)[C@@]12C (stereo partly specified)
inactive: locus YAL013W, strain DEP1, hits give low values 0.984 | locus YAL021C, strain ccr4, hits give low values 0.951 | locus YAL026C, strain drs2, hits give low values 0.978 | locus YAL030W, strain snc1, hits give low values 0.973 | locus YBL061C, strain skt5, hits give low values 0.984 | locus YBR009C, strain hhf1, hits give low values 1 | locus YBR021W, strain FUR4, hits give low values 1.01 | locus YBR023C, strain chs3, hits give low values 0.978 | locus YBR171W, strain sec66, hits give low values 0.992 | locus YBR229C, strain ROT2, hits give low values 0.947 | locus YBR231C, strain swc5, hits give low values 1.01 | locus YBR279W, strain paf1, hits give low values 0.974 | locus YCL011C, strain gbp2, hits give low values 0.954 | locus YCL016C, strain dcc1, hits give low values 0.956 | locus YCL029C, strain bik1, hits give low values 0.977 | locus YCL069W, strain vba3, hits give low values 0.983 | locus YCR088W, strain abp1, hits give low values 0.996 | locus YDL005C, strain med2, hits give low values 0.983 | locus YDL035C, strain GPR1, hits give low values 0.96 | locus YDL040C, strain nat1, hits give low values 0.986 | locus YDL074C, strain BRE1, hits give low values 0.999 | locus YDL101C, strain DUN1, hits give low values 0.988 | locus YDL134C, strain PPH21, hits give low values 0.981 | locus YDL185W, strain tfp1, hits give low values 0.986 | locus YDL192W, strain arf1, hits give low values 0.976 | locus YDR001C, strain nth1, hits give low values 0.976 | locus YDR069C, strain doa4, hits give low values 0.975 | locus YDR101C, strain arx1, hits give low values 0.986 | locus YDR137W, strain rgp1, hits give low values 0.989 | locus YDR150W, strain NUM1, hits give low values 0.972 | locus YDR159W, strain sac3, hits give low values 1.02 | locus YDR162C, strain NBP2, hits give low values 0.969 | locus YDR195W, strain ref2 1.02 | locus YDR297W, strain sur2, hits give low values 0.977 | locus YDR318W, strain mcm21, hits give low values 0.986 | locus YDR334W, strain swr1, hits give low values 0.972 | locus YDR335W, strain msn5, hits give low values 0.988 | locus YDR388W, hits give low values 0.988 | locus YDR392W, strain spt3, hits give low values 0.905 | locus YDR502C, strain sam2, hits give low values 0.965 | locus YEL003W, strain gim4, hits give low values 0.994 | locus YEL037C, strain rad23, hits give low values 0.997 | locus YEL061C, strain CIN8 (second series), hits give low values 0.992 | locus YEL061C, strain CIN8, hits give low values 0.983 | locus YER015W, strain faa2, hits give low values 0.993 | locus YER016W, strain bim1, hits give low values 0.963 | locus YER110C, hits give low values 0.976 | locus YER111C, strain swi4, hits give low values 1.01 | locus YER155C, strain BEM2 (second series), hits give low values 0.999 | locus YER155C, strain BEM2, hits give low values 1.01 | locus YER167W, strain BCK2, hits give low values 0.964 | locus YFR010W, strain ubp6, hits give low values 0.998 | locus YGL078C, strain dbp3, hits give low values 0.985 | locus YGL086W, strain mad1, hits give low values 0.984 | locus YGL167C, strain pmr1, hits give low values 0.99 | locus YGL173C, strain kem1, hits give low values 0.987 | locus YGL227W, strain vid30, hits give low values 0.985 | locus YGL240W, strain doc1, hits give low values 0.98 | locus YGL248W, strain PDE1, hits give low values 0.982 | locus YGL253W, strain hxk2, hits give low values 0.948 | locus YGR078C, strain PAC10, hits give low values 1.01 | locus YGR135W, strain pre9, hits give low values 0.985 | locus YGR229C, strain SMI1, hits give low values 0.998 | locus YGR252W, strain gcn5, hits give low values 1 | locus YHR013C, strain ard1, hits give low values 0.948 | locus YHR027C, strain rpn1, hits give low values 0.982 | locus YHR030C, strain SLT2, hits give low values 0.987 and 0.975 | locus YHR079C, strain IRE1 (second series), hits give low values 0.994 | locus YHR079C, strain IRE1, hits give low values 0.978 | locus YHR094C, strain hxt1, hits give low values 0.987 | locus YHR129C, strain ARP1, hits give low values 0.996 | locus YHR142W, strain chs7, hits give low values 0.955 | locus YHR200W, strain rpn10, hits give low values 0.989 | locus YIL066C, strain RNR3, hits give low values 0.979 | locus YIL073C, strain SPO22, hits give low values 0.945 | locus YIL125W, strain kgd1, hits give low values 0.983 | locus YIR030C, strain dcg1, hits give low values 0.979 | locus YJL092W, strain hpr5, hits give low values 0.974 | locus YJL095W, strain BCK1 (second series), hits give low values 0.978 | locus YJL095W, strain BCK1, hits give low values 1 and 0.973 | locus YJL115W, strain asf1, hits give low values 0.964 | locus YJL129C, strain trk1, hits give low values 0.954 | locus YJL134W, strain LCB3, hits give low values 0.984 | locus YJL154C, strain vps35, hits give low values 0.982 | locus YJL164C, strain tpk1, hits give low values 0.995 | locus YJL166W, strain qcr8, hits give low values 0.992 | locus YJL168C, strain set2, hits give low values 0.992 | locus YJL187C, strain SWE1 (second series), hits give low values 0.991 | locus YJL187C, strain SWE1, hits give low values 0.984 | locus YJR043C, strain POL32, hits give low values 1.01 | locus YJR066W, strain TOR1, hits give low values 0.927
